The panel holds about 79,000 compounds, 15% with a hit somewhere; the sample as a whole holds those more often. A number with no mark means an inactive call. The source made the active and inactive calls. Rule as the data show it: active = growth inhibition above about 70%; inactive = the rest.

A short description of this assay: NCI Yeast Anticancer Drug Screen. Data for the sgs1 strain (AID 173).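 Also: 0% = growth of vehicle-only control cultures.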 The conditions noted are these: S. cerevisiae sgs1 mutant, at 11.0 µM, active compounds read high. The gist of the method: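 Relative growth inhibition, referenced to vehicle, was determined in a yeast strain with a defined alteration affecting DNA damage repair or cell cycle control after compound exposure.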
As for `CN(C)CC(CN(C)C)C(=O)/C=C/c1ccc(Cl)cc1Cl`, the growth inhibition was 5%.

In the case of `c1ccc2c(c1)ccn2CCc1c[nH]c2ccccc12`, the growth inhibition was -20%.

With `CC(C)OC(=O)NNc1c(Cl)cc(Cl)cc1Cl`, the growth inhibition is 0%.

As to `COc1ccc2nc3cccc([N+](=O)[O-])c3c(NCCNCCO)c2c1`, the growth inhibition was 93% (active).

Take `COc1ccc2c(c1)CCCC(Br)C2=O` (configuration not stated): the growth inhibition was 35%.

`CCC(OC(C)=O)C1CC(C(C)C)CCC1C` (configuration not stated): the growth inhibition was 6%.

Consider `O=S(=O)(c1cccc(C(F)(F)F)c1)N1c2ccccc2-n2cccc2C1c1cccnc1` (configuration not stated), for which the growth inhibition is 73% (active).

`c1ccc(-c2cc(C3CO3)c3ccccc3n2)cc1` (configuration not stated): the growth inhibition is 19%.

For the compound `COc1ccc(/C=C2\SC(=S)N(/C=C3\C(=O)N(c4ccccc4)N=C3C)C2=O)cc1OC`, the growth inhibition is 42%.

With `CC1=CC(=C(c2ccc(N)c(C)c2)c2ccc(N)c(C)c2)C=CC1=N`, the growth inhibition was 18%.

For `CC1C(c2ccccc2)SC(=N)N1C` (configuration not stated), the growth inhibition was 1%.

For `CC(/C=C/c1ccc([N+](=O)[O-])o1)=N/N1CC(CN2CCOCC2)OC1=O` (configuration not stated), the growth inhibition is 69%.

As to `C=CC(C)(C)N1C(=O)C(C(C)=O)=C(O)C1Cc1c[nH]c2ccccc12` (configuration not stated), the growth inhibition is 2%.

As for `O=C1c2cccc3cccc(c23)C(=O)N1CCNCCN1C(=O)c2cccc3cccc(c23)C1=O`, the growth inhibition is -1%.

Consider `Cc1ccc([N+](=O)[O-])c2c(NCCC[N+](C)(C)[O-])c3ccccc3nc12`, for which the growth inhibition was 31%.

Consider `COC(=O)C(Cc1c[nH]c2ccccc12)N1CN(C)c2ccccc2C1=O` (configuration not stated), for which the growth inhibition was 1%.

Take `O=C(/N=N/C(=O)Oc1ccccc1)Oc1ccccc1`: the growth inhibition was -35%.

(Values after PubChem BioAssay (NCI).)
